Experimental data reported in PubChem BioAssay AID1159580 (chemical genetic matrix, 2015).
Out of some 5,500 compounds screened, about 2,000 (36%) were called active. Another 18% or so got no clear call; they are omitted. No stated cut-off is given here; in the data, active means normalized growth mostly below about 0.91 (no sharp cut-off); inconclusive means no clear call, values can overlap the other calls; inactive means mostly above about 0.92. The list shows a part of the results.

Experiment: chemical genetic growth profiling, strain panel (AID 1159580);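 further: tested at 20 µM; growth read once vehicle control cultures reached saturation at 30 °C; 1 = growth at the plate median or of vehicle wells; lower values mean less growth of the strain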
Settings: S. cerevisiae deletion strains, growth OD
[1] = locus YAR019C, strain CDC15, hits give low values
[2] = locus YBL105C, strain PKC1, hits give low values
[3] = locus YBR135W, strain CKS1, hits give low values
[4] = locus YBR136W, strain MEC1, hits give low values
[5] = locus YBR160W, strain CDC28, hits give low values
[6] = locus YDL017W, strain CDC7, hits give low values
[7] = locus YDL028C, strain MPS1, hits give low values
[8] = locus YDL101C, strain DUN1, hits give low values
[9] = locus YDL108W, strain KIN28, hits give low values
[10] = locus YDL132W, strain cdc53, hits give low values
[11] = locus YDL214C, strain PRR2, hits give low values
[12] = locus YDR052C, strain DBF4, hits give low values
[13] = locus YDR054C, strain cdc34, hits give low values
[14] = locus YDR226W, strain ADK1, hits give low values
[15] = locus YDR477W, strain SNF1, hits give low values
[16] = locus YER123W, strain YCK3, hits give low values
[17] = locus YER133W, strain GLC7, hits give low values
[18] = locus YFL009W, strain cdc4, hits give low values
[19] = locus YFL029C, strain CAK1, hits give low values
[20] = locus YFR003C, strain YPI1, hits give low values
[21] = locus YFR019W, strain FAB1, hits give low values
[22] = locus YGR040W, strain KSS1, hits give low values
[23] = locus YGR052W, strain FMP48, hits give low values
[24] = locus YGR092W, strain DBF2, hits give low values
[25] = locus YHR030C, strain SLT2, hits give low values
[26] = locus YHR079C, strain IRE1, hits give low values
[27] = locus YHR082C, strain KSP1, hits give low values
[28] = locus YHR205W, strain SCH9, hits give low values
[29] = locus YIL147C, strain SLN1, hits give low values
[30] = locus YJL095W, strain BCK1, hits give low values
[31] = locus YJL128C, strain PBS2, hits give low values
[32] = locus YJL157C, strain FAR1, hits give low values
[33] = locus YJR016C, strain ILV3, hits give low values
[34] = locus YJR066W, strain TOR1 (second series), hits give low values
[35] = locus YJR066W, strain TOR1, hits give low values
[36] = locus YKL048C, strain ELM1, hits give low values
[37] = locus YKL067W, strain YNK1, hits give low values
[38] = locus YKL101W, strain HSL1, hits give low values
[39] = locus YKL193C, strain SDS22, hits give low values
[40] = locus YKL203C, strain TOR2, hits give low values
[41] = locus YLR113W, strain HOG1, hits give low values
[42] = locus YLR133W, strain CKI1, hits give low values
[43] = locus YLR403W, strain SFP1, hits give low values
[44] = locus YML070W, strain DAK1, hits give low values
[45] = locus YMR001C, strain CDC5, hits give low values
[46] = locus YMR205C, strain PFK2 (second series), hits give low values
[47] = locus YMR277W, strain FCP1, hits give low values
[48] = locus YNL006W, strain LST8, hits give low values
[49] = locus YNL020C, strain ARK1, hits give low values
[50] = locus YNL161W, strain CBK1, hits give low values
[51] = locus YNL183C, strain NPR1, hits give low values
[52] = locus YNL207W, strain RIO2, hits give low values
[53] = locus YNL222W, strain SSU72, hits give low values
[54] = locus YNL307C, strain MCK1 (second series), hits give low values
[55] = locus YOL078W, strain AVO1, hits give low values
[56] = locus YOL136C, strain PFK27, hits give low values
[57] = locus YOR061W, strain CKA2, hits give low values
[58] = locus YOR119C, strain RIO1, hits give low values
[59] = locus YOR231W, strain MKK1, hits give low values
[60] = locus YOR329C, strain SCD5, hits give low values
[61] = locus YPL031C, strain PHO85, hits give low values
[62] = locus YPL153C, strain RAD53, hits give low values
[63] = locus YPL204W, strain HRR25, hits give low values
[64] = locus YPL209C, strain IPL1, hits give low values
[65] = locus YPL256C, strain CLN2, hits give low values
[66] = locus YPR025C, strain CCL1, hits give low values
[67] = locus YPR111W, strain DBF20, hits give low values
[68] = strain NNK1, hits give low values
[69] = strain TSCII, hits give low values

Measured: normalized growth

CC1C/C(=N/Nc2ccc(Br)cc2)c2cc(Cl)ccc2S1(=O)=O (stereo not given)
inactive: [1] 1.01 | [2] 0.996 | [3] 0.989 | [4] 0.999 | [5] 0.995 | [6] 0.997 | [7] 1 | [8] 0.988 | [9] 0.992 | [10] 0.986 | [11] 0.888 | [12] 0.998 | [13] 1 | [14] 0.986 | [15] 0.895 | [16] 0.82 | [17] 0.895 | [18] 0.991 | [19] 0.992 | [20] 0.998 | locus YFR028C, strain CDC14, hits give low values 0.991 | [22] 0.893 | [23] 0.93 | [26] 0.647 | [27] 0.793 | [28] 0.728 | [29] 1 | [30] 0.8 | [31] 1 | [32] 0.801 | [33] 0.99 | [34] 0.783 | [35] 0.804 | [36] 0.906 | [37] 0.911 | [38] 0.9 | [39] 0.98 | [40] 0.92 | [41] 0.885 | [42] 0.848 | [43] 0.763 | [44] 0.841 | [45] 0.995 | [46] 0.903 | [47] 0.982 | [48] 0.984 | [49] 0.837 | [50] 0.987 | [51] 0.908 | [52] 0.992 | [53] 0.986 | [54] 0.667 | [55] 0.99 | [56] 0.8 | [58] 0.839 | [59] 0.879 | [60] 0.998 | [61] 0.868 | [62] 0.854 | [63] 0.855 | [64] 0.988 | [65] 0.879 | [66] 0.995 | locus YPR106W, strain ISR1, hits give low values 0.998 | [67] 0.992 | [68] 0.994 | [69] 0.994
active: [21] 0.732 | [24] 0.397 | [25] 0.462 | [57] 0.507

CC1C/C(=N/Nc2ccc(Br)cc2)c2cc(Cl)ccc2S1 (stereo not given)
active: [1] 0.535 | [2] 0.485 | [3] 0.429 | [4] 0.497 | [5] 0.58 | [6] 0.525 | [7] 0.396 | [8] 0.458 | [9] 0.598 | [10] 0.546 | [11] 0.161 | [12] 0.703 | [13] 0.333 | [15] 0.146 | [16] 0.166 | [17] 0.213 | [18] 0.434 | [19] 0.404 | [20] 0.433 | [21] 0.124 | [22] 0.187 | [23] 0.215 | [24] 0.125 | [25] 0.193 | [26] 0.192 | [27] 0.277 | [28] 0.0907 | [29] 0.409 | [30] 0.15 | [31] 0.318 | [32] 0.168 | [33] 0.343 | [34] 0.117 | [35] 0.224 | [36] 0.198 | [37] 0.185 | [38] 0.187 | [39] 0.498 | [40] 0.182 | [41] 0.235 | [42] 0.128 | [43] 0.0605 | [44] 0.151 | [45] 0.644 | [46] 0.163 | [47] 0.519 | [48] 0.265 | [49] 0.141 | [50] 0.383 | [51] 0.194 | [52] 0.624 | [53] 0.369 | [54] 0.114 | [55] 0.529 | [56] 0.158 | [57] 0.12 | [58] 0.158 | [59] 0.187 | [60] 0.303 | [61] 0.147 | [62] 0.126 | [63] 0.131 | [64] 0.385 | [65] 0.208 | [66] 0.41 | [68] 0.545 | [69] 0.644
inactive: [14] 0.931 | [67] 0.9
